Reference: PubChem BioAssay AID1159580 (chemical genetic matrix, 2015)
Several values for one entry are separate records, joined by “and”; a condition that tells them apart may be missing. Equal values may be shown once. Hit rate of the full screen: of about 5,500 compounds, about 2,000 (36%) were called active. Inconclusive results (about 18%) are left out. Cut-off read from the data, not from the text of the source: active = normalized growth mostly below about 0.91 (no sharp cut-off); inconclusive = no clear call, values can overlap the other calls; inactive = mostly above about 0.92. Some of the results follow.

Test: chemical genetic growth profiling, strain panel (AID 1159580);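 note: tested at 20 µM; growth read once vehicle control cultures reached saturation at 30 °C; 1 = growth at the plate median or of vehicle wells; lower values mean less growth of the strain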
Details: growth OD

Measured: normalized growth

N=c1nc(N2CCCCC2)cc(N)n1O
inactive: S. cerevisiae deletion strains, locus YJR075W, strain HOC1, stronger effect = lower value 1 | S. cerevisiae deletion strains, locus YKL009W, strain mrt4, stronger effect = lower value 0.948 | S. cerevisiae deletion strains, locus YKL068W, stronger effect = lower value 0.993 | S. cerevisiae deletion strains, locus YKL085W, strain MDH1 (second series), stronger effect = lower value 0.995 | S. cerevisiae deletion strains, locus YKL085W, strain MDH1, stronger effect = lower value 0.995 | S. cerevisiae deletion strains, locus YKL160W, strain elf1, stronger effect = lower value 0.969 | S. cerevisiae deletion strains, locus YKL190W, strain CNB1, stronger effect = lower value 0.996 | S. cerevisiae deletion strains, locus YKR001C, strain vps1, stronger effect = lower value 0.995 | S. cerevisiae deletion strains, locus YKR026C, strain gcn3, stronger effect = lower value 0.997 | S. cerevisiae deletion strains, locus YKR091W, strain srl3, stronger effect = lower value 0.977 | S. cerevisiae deletion strains, locus YLL001W, strain dnm1, stronger effect = lower value 0.932 | S. cerevisiae deletion strains, locus YLL026W, stronger effect = lower value 0.985 | S. cerevisiae deletion strains, locus YLL041C, strain sdh2, stronger effect = lower value 0.99 | S. cerevisiae deletion strains, locus YLR027C, strain aat2, stronger effect = lower value 1.01 | S. cerevisiae deletion strains, locus YLR039C, strain RIC1, stronger effect = lower value 0.976 | S. cerevisiae deletion strains, locus YLR058C, strain SHM2, stronger effect = lower value 0.97 | S. cerevisiae deletion strains, locus YLR102C, strain apc9, stronger effect = lower value 0.981 | S. cerevisiae deletion strains, locus YLR113W, strain HOG1, stronger effect = lower value 0.984 | S. cerevisiae deletion strains, locus YLR221C, strain rsa3, stronger effect = lower value 0.948 | S. cerevisiae deletion strains, locus YLR258W, strain gsy2, stronger effect = lower value 0.998 | S. cerevisiae deletion strains, locus YLR262C, strain YPT6 (second series), stronger effect = lower value 0.989 | S. cerevisiae deletion strains, locus YLR262C, strain YPT6, stronger effect = lower value 0.903 | S. cerevisiae deletion strains, locus YLR268W, strain sec22, stronger effect = lower value 1.08 | S. cerevisiae deletion strains, locus YLR320W, strain mms22, stronger effect = lower value 0.96 | S. cerevisiae deletion strains, locus YLR330W, strain CHS5, stronger effect = lower value 0.979 | S. cerevisiae deletion strains, locus YLR342W, strain FKS1 (second series), stronger effect = lower value 0.98 | S. cerevisiae deletion strains, locus YLR342W, strain FKS1, stronger effect = lower value 0.985 | S. cerevisiae deletion strains, locus YLR357W, strain rsc2, stronger effect = lower value 0.996 | S. cerevisiae deletion strains, locus YLR370C, strain arc18, stronger effect = lower value 0.982 | S. cerevisiae deletion strains, locus YLR371W, strain rom2, stronger effect = lower value 0.95 | S. cerevisiae deletion strains, locus YLR384C, strain iki3, stronger effect = lower value 0.987 | S. cerevisiae deletion strains, locus YLR418C, strain cdc73, stronger effect = lower value 0.994 | S. cerevisiae deletion strains, locus YML016C, strain PPZ1, stronger effect = lower value 0.973 | S. cerevisiae deletion strains, locus YML032C, strain rad52, stronger effect = lower value 0.998 | S. cerevisiae deletion strains, locus YML120C, strain ndi1, stronger effect = lower value 0.959 | S. cerevisiae deletion strains, locus YML124C, strain tub3, stronger effect = lower value 0.98 | S. cerevisiae deletion strains, locus YMR058W, strain fet3, stronger effect = lower value 0.986 | S. cerevisiae deletion strains, locus YMR078C, strain ctf18, stronger effect = lower value 0.979 | S. cerevisiae deletion strains, locus YMR125W, strain sto1, stronger effect = lower value 0.978 | S. cerevisiae deletion strains, locus YMR129W, stronger effect = lower value 0.99 | S. cerevisiae deletion strains, locus YMR205C, strain PFK2, stronger effect = lower value 0.947 | S. cerevisiae deletion strains, locus YMR223W, strain ubp8, stronger effect = lower value 0.945 | S. cerevisiae deletion strains, locus YMR231W, strain pep5, stronger effect = lower value 0.991 | S. cerevisiae deletion strains, locus YMR263W, strain SAP30, stronger effect = lower value 0.993 | S. cerevisiae deletion strains, locus YMR307W, strain GAS1, stronger effect = lower value 0.935 | S. cerevisiae deletion strains, locus YNL067W, strain RPL9B, stronger effect = lower value 0.999 | S. cerevisiae deletion strains, locus YNL071W, strain lat1, stronger effect = lower value 0.991 | S. cerevisiae deletion strains, locus YNL128W, strain TEP1, stronger effect = lower value 0.953 | S. cerevisiae deletion strains, locus YNL153C, strain GIM3, stronger effect = lower value 1.01 | S. cerevisiae deletion strains, locus YNL175C, strain NOP13, stronger effect = lower value 0.994 | S. cerevisiae deletion strains, locus YNL183C, strain NPR1, stronger effect = lower value 0.945 | S. cerevisiae deletion strains, locus YNL197C, strain WHI3, stronger effect = lower value 0.993 | S. cerevisiae deletion strains, locus YNL209W, strain ssb2, stronger effect = lower value 0.984 | S. cerevisiae deletion strains, locus YNL224C, strain SQS1, stronger effect = lower value 1.01 | S. cerevisiae deletion strains, locus YNL233W, strain BNI4, stronger effect = lower value 0.998 | S. cerevisiae deletion strains, locus YNL248C, strain rpa49, stronger effect = lower value 1 | S. cerevisiae deletion strains, locus YNL250W, strain rad50, stronger effect = lower value 0.98 | S. cerevisiae deletion strains, locus YNL271C, strain bni1, stronger effect = lower value 0.987 | S. cerevisiae deletion strains, locus YNL298W, strain CLA4, stronger effect = lower value 0.996 | S. cerevisiae deletion strains, locus YNL307C, strain MCK1, stronger effect = lower value 0.999 | S. cerevisiae deletion strains, locus YNL322C, strain KRE1 (second series), stronger effect = lower value 0.98 | S. cerevisiae deletion strains, locus YNL322C, strain KRE1, stronger effect = lower value 0.989 and 0.993 | S. cerevisiae deletion strains, locus YNR049C, strain mso1, stronger effect = lower value 0.972 | S. cerevisiae deletion strains, locus YNR052C, strain pop2, stronger effect = lower value 0.98 | S. cerevisiae deletion strains, locus YOL006C, strain TOP1, stronger effect = lower value 1.02 | S. cerevisiae deletion strains, locus YOL012C, strain htz1 0.984 | S. cerevisiae deletion strains, locus YOL147C, strain pex11, stronger effect = lower value 0.987 | S. cerevisiae deletion strains, locus YOR001W, strain rrp6, stronger effect = lower value 1.02 | S. cerevisiae deletion strains, locus YOR061W, strain CKA2, stronger effect = lower value 0.964 | S. cerevisiae deletion strains, locus YOR069W, strain VPS5, stronger effect = lower value 0.987 | S. cerevisiae deletion strains, locus YOR070C, strain gyp1, stronger effect = lower value 0.996 | S. cerevisiae deletion strains, locus YOR080W, strain dia2, stronger effect = lower value 0.984 | S. cerevisiae deletion strains, locus YOR083W, strain WHI5 (second series), stronger effect = lower value 1.01 | S. cerevisiae deletion strains, locus YOR083W, strain WHI5, stronger effect = lower value 0.974 | S. cerevisiae deletion strains, locus YOR106W, strain vam3, stronger effect = lower value 0.944 | S. cerevisiae deletion strains, locus YOR136W, strain idh2, stronger effect = lower value 0.988 | S. cerevisiae deletion strains, locus YOR144C, strain elg1, stronger effect = lower value 0.988 | S. cerevisiae deletion strains, locus YOR184W, strain ser1, stronger effect = lower value 1 | S. cerevisiae deletion strains, locus YOR231W, strain MKK1, stronger effect = lower value 1.02 | S. cerevisiae deletion strains, locus YOR265W, strain rbl2, stronger effect = lower value 0.989 | S. cerevisiae deletion strains, locus YOR270C, strain vph1, stronger effect = lower value 0.979 | S. cerevisiae deletion strains, locus YOR290C, strain snf2, stronger effect = lower value 0.896 | S. cerevisiae deletion strains, locus YOR316C, strain cot1, stronger effect = lower value 0.993 | S. cerevisiae deletion strains, locus YPL051W, strain arl3, stronger effect = lower value 1 | S. cerevisiae deletion strains, locus YPL055C, strain LGE1, stronger effect = lower value 0.988 and 0.98 | S. cerevisiae deletion strains, locus YPL078C, strain atp4, stronger effect = lower value 0.968 | S. cerevisiae deletion strains, locus YPL106C, strain sse1, stronger effect = lower value 0.948 | S. cerevisiae deletion strains, locus YPL240C, strain hsp82, stronger effect = lower value 0.981 | S. cerevisiae deletion strains, locus YPL241C, strain CIN2, stronger effect = lower value 0.976 | S. cerevisiae deletion strains, locus YPL256C, strain CLN2, stronger effect = lower value 0.993 | S. cerevisiae deletion strains, locus YPR119W, strain clb2, stronger effect = lower value 0.982 | S. cerevisiae deletion strains, locus YPR141C, strain kar3, stronger effect = lower value 0.974 | S. cerevisiae deletion strains, locus YPR163C, strain tif3, stronger effect = lower value 0.993 | S. cerevisiae deletion strains, locus YPR167C, strain met16, stronger effect = lower value 0.995 | S. cerevisiae deletion strains, strain wtn01, stronger effect = lower value 1.04 | S. cerevisiae strains, strain wild type, stronger effect = lower value 0.992
